High-throughput results (PubChem BioAssay)
NCOA1 inh: inhibitors of human steroid receptor coactivator 1 (SRC1); HEK293 GAL4-SRC1 luciferase reporter, luminescence; inhibition, % at 3.6 µM; 0.12% of 360,000 active; AID 588354;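 active = inhibition above the campaign mean plus 3 SD, with each screening campaign given its own cutoff, cut at about 60% in these data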;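 also: 0% = DMSO treated cells and 100% = gossypol at 36 µM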
GalR3 antagonist: human GalR3 antagonism. O60755. HEK293 GalR3-CNG cAMP membrane potential fluorescence; galR3 body fused to GalR1 C-terminus. inhibition, % at 3 µM. 0.44% of 360,000 active;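 active = inhibition above the screen-wide average plus 3 SD, cut at about 13% in these data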;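 also: forskolin and galanin both at EC90 stimulate the cells; cAMP rise reported by CNG channel membrane potential dye signal; 0% = forskolin plus galanin with DMSO and 100% = forskolin alone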
NR5A2 inv ag: inverse agonists of human LRH-1 (NR5A2). O00482. HEK293T StAR-luciferase reporter, LRH-1 transfected, 24 h. inhibition, % at 3.6 µM. 0.13% of 360,000 active. AID 602396;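 active = inhibition above the mean inhibition of all tested compounds plus 3 SD, cut at about 73% in these data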;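 also: 0% = DMSO wells and 100% = reporter-only cells lacking LRH-1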
SRC3 inh: inhibitors of human steroid receptor coactivator 3 (SRC3); Q9Y6Q9; AID 588352; 0.17% of 360,000 active; inhibition, % at 3.6 µM; HEK293 GAL4-SRC3 luciferase reporter, luminescence;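 active = inhibition above a per-campaign cutoff, the mean of all compounds plus 3 SD, cut at about 60% in these data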;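 also: 0% = DMSO-treated cells and 100% = gossypol-treated cells at 36 µM; higher means less SRC3-driven luciferase light from the GAL4 reporter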
SRC2 inh: human SRC2 (NCOA2) inhibition | inhibition, % at 9 µM | HEK293 GAL4-SRC2 luciferase reporter, luminescence | Q15596 | 0.17% of 370,000 active;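 active = inhibition above the mean inhibition of all tested compounds plus 3 SD, set per campaign, cut at about 52% in these data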;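 also: 0% = DMSO treated cells and 100% = cells given Gossypol at 36 µM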
NR2F2 inh: NR2F2 (human) inhibition, primary screen. HEK293T NGFI-A luciferase reporter, luminescence. 0.7% of 370,000 active. inhibition, % at 8.6 µM. AID 686940;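 active = inhibition above a per-plate cutoff, mean inhibition of test wells between control levels plus 3 SD, cut at about 38% in these data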;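 also: cells cotransfected with COUP-TFII expression vector driving the NGFI-A reporter; 0% = median of COUP-TF2 test wells and 100% = reporter-only cells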
VP16 Luc counter: inhibits VP16 reporter, flagging COUP-TFII antagonist hits; shares compounds with NR2F2 inh; HEK293 Gal4-VP16 luciferase reporter, luminescence; inhibition, % at 8.5 µM; 25% of 2,500 active; AID 687007; in the data active = inhibition above about 13%
COUP-TFII conf: confirmation of human COUP-TFII (NR2F2) inhibitors. inhibition, % at 8.5 µM. 45% of 2,500 active. HEK293 NGFI-A luciferase reporter, luminescence. shares compounds with NR2F2 inh;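 active = mean inhibition over three repeats above a set limit taken from the earlier primary screen, cut at about 38% in these data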;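 also: 100% = cells given the luciferase reporter alone without the COUP-TF2 vector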
Active calls of the source: *; x = no result shown; ! = not confirmed by another sample. An excerpt weighted towards active compounds, which were near 1.1% of everything screened.

SMILES	NCOA1 inh	GalR3 antagonist	NR5A2 inv ag	SRC3 inh	SRC2 inh	NR2F2 inh	VP16 Luc counter	COUP-TFII conf
O=C1/C(=C\c2ccccc2)SC(=S)N1CCC(=O)N1CCCCC1CCO (stereo not drawn)	-5	-7	7	9	5	21	x	x
CC(=O)N(/N=C1\Sc2ccccc2C1=O)c1ccc(C)cc1C	54	-4	63	64*	26	64*	24*	76*
COc1ccc(OCCNC(=O)c2ccc3nc(C)c(N(C)C(=O)CCc4ccccc4)n3c2)cc1	13	-3	-1	1	45	85*	-15	3
NC(=O)c1cc([N+](=O)[O-])ccc1NCc1ccc(F)cc1	-7	-5	-7	-52	-17	-1	x	x
COc1ccccc1CNc1nc(Nc2cccc(-c3cnco3)c2)c2sccc2n1	10	-5	6	-9	-5	48*	1	21
CC(NC(=O)c1ccc(S(=O)(=O)C(F)F)cc1)c1ccccc1 (stereo not drawn)	8	4	11	18	2	-10	x	x
CCOC(=O)Nc1nnc(/C=C/c2ccc(OC)cc2)s1	-28	-2	-18	-7	-17	2	x	x
O=C(CSc1ccc(-c2cccnc2)nn1)N1CCCC1	-2	0	5	7	-9	15	x	x
COc1ccc(CCN(Cc2cccs2)S(=O)(=O)c2ccc(F)cc2)cc1OC	x	x	x	x	31	47*	4	14
O=C(c1cc(COc2ccc(F)cc2Cl)on1)N1CCC(c2ccncc2)CC1	1	-7	17	13	11	39*	-10	26
COc1ccc(-c2nc(CN3CCN(c4ncnc5ccccc45)CC3)c(C)o2)c(OC)c1	12	-7	17	4	25	52*	-3	40*
CCOc1ccc(-n2c(-c3ccc(OC)cc3)c[n+]3c2CCCCC3)cc1	30	56*	84*	46	-5	83*	20*	72*
CC1Cc2cc(/C(O)=C3/C(=O)C(=O)N(Cc4cccnc4)C3c3cccc(O)c3)ccc2O1 (stereo not drawn)	1	4	-14	13	-5	2	x	x
COc1ccc2c(c1)CCc1c(C(=O)NCC(C)C)noc1-2	-113	-6	-197	-72	-30	-21	x	x
CCOc1ccc2[nH]c3c(NCCc4ccc(OC)c(OC)c4)ncnc3c2c1	-29	-3	-1	16	-10	49*	-11	5
COC(=O)c1cc2c(c3c4cc(OC)ccc4n(S(=O)(=O)c4cccc(C)c4)c13)C(=O)N(Cc1ccc(N(C)C)cc1)C2	x	-6	x	x	5	9	x	x
CCOC(=O)NC1(Nc2cccc(Cl)c2)Oc2ccccc2O1	-24	-1	4	-21	-30	-12	x	x
COc1ccc(-c2csc(NC(=O)C3CCN(c4ncnc5sc(C)c(C)c45)CC3)n2)cc1OC	79*	-2	18	60	23	56*	12	87*
CC(C)CNC(=O)c1nc(-c2ccccc2)n(-c2ccccc2)n1	-28	-2	-7	18	8	13	x	x
COc1ccccc1C(=O)O/N=C(\N)c1ccccn1	-201	-2	-125	-64	-15	-29	x	x
CC12CCC(=O)C=C1CCC1C2CCC2(C)C(c3csc(N)n3)CCC12 (stereo not drawn)	23	3	27	19	38	57*	9	45*
COc1ccccc1N1CCN(C(=O)c2sc3nc(-c4ccc(F)cc4)cn3c2C)CC1	8	x	-3	18	17	52*	1	30
CCOC(=O)c1c(C)[nH]c(C(=O)OCC(=O)Nc2cc(Cl)ccc2OC)c1C	-7	-3	19	-8	5	21	x	x
CCC(CC)c1nnc(NC(=O)c2ccco2)s1	-12	-7	-14	5	-15	-3	x	x
CCOc1ccc(-n2c(-c3ccccc3)c[n+]3c2CCC3)cc1	9	-4	36	26	17	55*	-4	30
SMILES	NCOA1 inh	GalR3 antagonist	NR5A2 inv ag	SRC3 inh	SRC2 inh	NR2F2 inh	VP16 Luc counter	COUP-TFII conf
OCCN1CN=C(Nc2nc3ccccc3o2)NC1	-13	-3	-10	-18	-13	9	x	x
CCCCCCC(=O)N(O)C1CC(=O)N(c2ccc(Br)cc2)C1=O (stereo not drawn)	16	-4	5	3	22	40*	3	52*
O=C(NC1CCCCN(Cc2cccc(C(F)(F)F)c2)C1=O)c1ccc(COc2ccccc2)cc1 (stereo not drawn)	x	x	x	x	12	66*	10	62*
C#CCN(C[C@@H]1[C@@H](OC(=O)Nc2cccs2)[C@@H](OC(=O)Nc2cccs2)Cn2c(=O)ccc(=O)n21)S(=O)(=O)c1ccc(C)cc1	14	-6	53	25	52	76*	25*	43*
CCOC(=O)COc1cccc2c(=O)n(CC(=O)NCc3ccccc3)ccc12	-4	8	39	12	0	-41	x	x
CC[C@H]1CN2CCc3cc(OC)c(OC)cc3C2C[C@@H]1C[C@H]1NCCc2cc(OC)c(OC)cc21 (stereo partly drawn)	96*	x	104*	95*	70*	92*	10	84*
C=C/C(C)=C/C[C@H]1C(=C)CCC2[C@](C)(C(=O)O)CCC[C@@]21C (stereo partly drawn)	-4	x	8	16	x	x	x	x
COc1cc(C(=O)Nc2nnc(C(F)(F)F)s2)c([N+](=O)[O-])cc1OC	-4	-8	10	7	16	-32	x	x
Cc1cccc2c(=O)cc(C(F)(F)F)[nH]c12	13	-2	17	17	-20	1	x	x
N=c1c2c(-c3ccccc3)c(-c3ccccc3)n(Cc3ccco3)c2ncn1CCCN1CCOCC1	10	-7	-4	16	-15	0	x	x
Cc1cc(C2=NNC(=NC3CC3)SC2)c(C)n1Cc1ccco1	76*	1	76*	83*	83*	89*	77*	103*
c1cc(-c2cnc3cccnn23)c2cccnc2c1	63*	-1	25	58	66*	46*	4	26
COc1cc(/C=C/c2ccc3c([N+](=O)[O-])cccc3n2)ccc1OCC(=O)O	-4	3	5	1	-5	30	x	x
Cc1c(C(=O)NCc2ccc(Cl)c(Cl)c2)sc(=O)n1Cc1ccc(S(C)(=O)=O)cc1	5	-3	13	-4	13	85*	-8	4
CC(C)(C)c1ccc(C(=O)NC(=S)Nc2nc3c(s2)CCCC3)cc1	34	-2	11	38	45	49*	-24	37
CSc1ccc(Cn2c(C)c(C(=O)NCc3ccc(Cl)c(Cl)c3)sc2=O)cc1	5	-1	31	-1	0	34	x	x
